Experiment in all cases: NCI-60 one-dose screen, 48 h (100 = growth as untreated, 0 = no growth, -100 = all killed)
What all share (conditions): 10 µM unless noted

In experiment [1] the test system is NCI-H23 lung.
The subject of experiment [2] is NCI-H226 lung.
The test system of experiment [3] is HOP-62 NSCLC.
For experiment [4], the system named is NCI-H460 lung.
The subject of experiment [5] is HOP-92 NSCLC.
The test system of experiment [6] is NCI-H522 lung.
For experiment [7], the system named is A549/ATCC NSCLC.
Experiment [8] concerns 786-0 renal.
Experiment [9] concerns COLO 205 colon.
The subject of experiment [10] is DU-145 prostate.
Experiment [11] has as its system K-562 leukemia.
Experiment [12] relates to MALME-3M melanoma.
Experiment [13] relates to MDA-MB-231 breast.
For experiment [14], the system named is RXF 393 renal.
Experiment [15] concerns SF-268 CNS.
The subject of experiment [16] is SF-295 CNS.
The subject of experiment [17] is SF-539 CNS.
Experiment [18] relates to UACC-257 melanoma.
Experiment [19] concerns M14 melanoma.

Each structure is given as a SMILES string. About 83,000 compounds went through this panel and 20% of them were active in at least one assay; those are over-represented in the sample as a whole.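 48-hour exposure, single concentration, 96-well plates; percent growth endpoint where 0 means no net growth. Active: below 10.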 Values without a mark were called inactive. Calls of active or inactive are those of the source.

For `COc1ccc(C(c2cc(OC)c(OC)c(OC)c2)N2CCCCC2)cc1` (stereo not given), the growth in experiment [1] was 59.3%; in experiment [2] it was 55.5%; in [3], 29.8%; in experiment [4], 19.4%; in experiment [5], 44.1%; in experiment [6], 19.9%. For the same compound, the growth in experiment [7] is 49.1%; in [8], 38.8%; in experiment [9], 16.1%; in experiment [10], 64.2%; in [11] it was 18%; in [12] it was 55.3%. The growth in experiment [13] was 53.1%; in experiment [14], 26%; in [15], 47.2%; in experiment [16] it was 18.7%; in experiment [17] it was 27.7%; in [18] it was 54.9%. The growth in experiment [19] is 23.3%.

In the case of `COc1ccc(N/N=C/c2cn(-c3ccc(C(=O)O)cc3)nc2-c2cc3ccccc3oc2=O)cc1`, the growth in experiment [1] was 86.7%; in experiment [2], 75.3%; in [4], 47.4%; in [5], 86.6%; in [6], 52.3%; in [7], 57.1%. The growth in experiment [8] is 59%; in experiment [9] it was 84.3%; in experiment [10] it was 84.2%; in experiment [11] it was 11.3%; in experiment [12], 109%; in experiment [13], 77.9%. Further, the growth was 111% in experiment [14]; 68.5% in experiment [15]; 22.5% in experiment [16]; 50% in [17]; 88.9% in experiment [18]; 42.3% in [19].

For the compound `CCOC(=O)CC1CSC(N/N=C/c2ccc(F)c(Br)c2)=N1` (stereo not given), the growth in [1] is 99.8%; in experiment [2] it was 104%; in [3] it was 94.2%; in [4], 112%; in experiment [5] it was 105%; in [6] it was 86.2%. The growth in experiment [7] is 91.2%; in experiment [8] it was 100%; in experiment [9], 110%; in experiment [10], 103%; in [11], 90.5%; in experiment [12], 101%. Besides, the growth in experiment [13] is 109%; in experiment [14] it was 111%; in experiment [15], 92.3%; in [16], 96.8%; in experiment [17] it was 106%; in experiment [18], 103%. In experiment [19], the growth was 102%.

As to `Cc1ccc2c(c1)=C/C(=C\c1cc(-c3ccccc3)[nH]c1O)C(=O)N=2`, the growth is 56.7% in experiment [1]; 69.5% in experiment [2]; 52% in [3]; 25.6% in experiment [4]; 58% in [5]; 27% in experiment [6]. Moreover, the growth in experiment [7] was 46.2%; in experiment [8], 41.6%; in experiment [9], 33.1%; in [10] it was 61.6%; in [11], 13.7%; in experiment [12], 54.5%. The growth in [13] is 50.6%; in [14], 34.5%; in experiment [15] it was 47.4%; in [16] it was 32.8%; in experiment [17], 8.94% (active); in [18] it was 64.7%. Also, the growth in experiment [19] is 17.8%.

For `O=C(Nc1cc(Cl)cc(Cl)c1)Oc1c(Cl)c(Cl)c(Cl)c(Cl)c1Cl`, the growth in [1] was 57%; in experiment [2], 72.5%; in experiment [3], 94.4%; in experiment [4], 72.6%; in [5] it was -18.7% (active); in [6] it was 38.9%. Also, the growth in [7] was 71.2%; in experiment [8] it was 81.1%; in experiment [9], 80.7%; in experiment [10] it was 83.7%; in experiment [11] it was 41.4%; in [12], 80.6%. In addition, the growth was 77.8% in experiment [13]; 79.7% in experiment [14]; 77.3% in experiment [15]; 59.8% in [16]; 76.8% in experiment [17]; 83.7% in experiment [18]. The growth in [19] was 87.3%.

As to `COc1ccc(C=Nc2c(C(=O)Nc3cccc(Cl)c3C)sc3nc(C)c(C(=O)/C=C/c4ccc(OC)cc4)cc23)cc1`, the growth is 31.2% in experiment [1]; 53.8% in experiment [2]; 46.5% in experiment [3]; 8.92% (active) in experiment [4]; 79.2% in experiment [5]; 0.467% (active) in experiment [6]. Also, the growth in experiment [7] is 30.8%; in experiment [8], 21.5%; in experiment [9], 11.2%; in experiment [10], 14.7%; in experiment [11], 17.1%; in experiment [12], 44.4%. Further, the growth in [13] was 2.5% (active); in [14], -44.4% (active); in [15], 29.9%; in experiment [16], 18.5%; in experiment [17], -30.6% (active); in [18], 55.6%.

As to `CCOC(=O)C#Cc1c(C(=O)OCC)nnn1[C@@H]1O[C@H](COC)[C@@H](OC)[C@H]1OC`, the growth in experiment [1] is 101%; in [2], 82.6%; in [4] it was 109%; in experiment [5] it was 68.5%; in [6], -58.7% (active); in experiment [7], 95.9%. In addition, the growth in experiment [8] is 84.2%; in experiment [9] it was -54.7% (active); in [10], 92.6%; in [11] it was 9.33% (active); in experiment [12], 25.8%; in experiment [13] it was 107%. Also, the growth was 14% in experiment [14]; 106% in experiment [15]; 95.1% in experiment [16]; 84.7% in experiment [17]; 59.3% in experiment [18]; 61.8% in [19].

Source of the values: PubChem BioAssay (NCI).
